Source: ChEMBL document CHEMBL1961873, “Compounds: GSK PKIS; Assays: Nanosyn kinase panel” (2012)

Experiments:
[1] = target: Serine/threonine-protein kinase MARK2 (Homo sapiens) (UniProt Q7KZI7); details: at 1 µM
[2] = target: PAS domain-containing serine/threonine-protein kinase (Homo sapiens) (UniProt Q96RG2); details: at 0.1 µM
[3] = target: PAS domain-containing serine/threonine-protein kinase (Homo sapiens) (UniProt Q96RG2); details: at 1 µM
[4] = target: Phosphorylase b kinase gamma catalytic chain, skeletal muscle/heart isoform (Homo sapiens) (UniProt Q16816); details: at 0.1 µM
Phosphorylase b kinase gamma catalytic chain, skeletal muscle/heart isoform (Homo sapiens), sequence (Q16816 whole entry, looked up, canonical isoform): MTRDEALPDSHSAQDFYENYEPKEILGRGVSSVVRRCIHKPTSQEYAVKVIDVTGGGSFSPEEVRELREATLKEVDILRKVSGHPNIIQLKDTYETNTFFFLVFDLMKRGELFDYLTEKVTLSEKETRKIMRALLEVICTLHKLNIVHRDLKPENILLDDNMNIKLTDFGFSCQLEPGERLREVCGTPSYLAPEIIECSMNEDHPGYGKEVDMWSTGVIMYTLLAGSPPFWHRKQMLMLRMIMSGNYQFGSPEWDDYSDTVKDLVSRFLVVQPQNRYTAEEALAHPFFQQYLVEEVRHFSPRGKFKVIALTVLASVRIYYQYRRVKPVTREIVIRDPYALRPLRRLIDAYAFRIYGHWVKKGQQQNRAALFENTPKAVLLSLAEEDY

[5] = target: Phosphorylase b kinase gamma catalytic chain, skeletal muscle/heart isoform (Homo sapiens) (UniProt Q16816); details: at 1 µM
[6] = target: T1, Phosphorylase b kinase gamma catalytic chain, liver/testis isoform (Homo sapiens) (UniProt P15735); details: at 0.1 µM
T1 sequence (whole entry): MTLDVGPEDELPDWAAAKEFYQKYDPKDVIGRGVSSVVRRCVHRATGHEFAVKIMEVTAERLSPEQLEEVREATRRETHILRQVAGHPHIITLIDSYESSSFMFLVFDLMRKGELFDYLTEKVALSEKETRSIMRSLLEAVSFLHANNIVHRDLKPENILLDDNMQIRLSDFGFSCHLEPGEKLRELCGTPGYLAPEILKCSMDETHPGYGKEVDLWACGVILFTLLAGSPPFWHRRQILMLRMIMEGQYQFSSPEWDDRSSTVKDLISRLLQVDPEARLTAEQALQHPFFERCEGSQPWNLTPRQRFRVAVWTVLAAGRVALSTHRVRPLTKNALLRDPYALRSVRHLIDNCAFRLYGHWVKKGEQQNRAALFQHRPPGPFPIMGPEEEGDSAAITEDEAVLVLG

[7] = target: T1, Phosphorylase b kinase gamma catalytic chain, liver/testis isoform (Homo sapiens); details: at 1 µM
[8] = target: Serine/threonine-protein kinase pim-1 (Homo sapiens) (UniProt P11309); details: at 0.1 µM
Serine/threonine-protein kinase pim-1 (Homo sapiens), sequence (P11309 whole entry, looked up): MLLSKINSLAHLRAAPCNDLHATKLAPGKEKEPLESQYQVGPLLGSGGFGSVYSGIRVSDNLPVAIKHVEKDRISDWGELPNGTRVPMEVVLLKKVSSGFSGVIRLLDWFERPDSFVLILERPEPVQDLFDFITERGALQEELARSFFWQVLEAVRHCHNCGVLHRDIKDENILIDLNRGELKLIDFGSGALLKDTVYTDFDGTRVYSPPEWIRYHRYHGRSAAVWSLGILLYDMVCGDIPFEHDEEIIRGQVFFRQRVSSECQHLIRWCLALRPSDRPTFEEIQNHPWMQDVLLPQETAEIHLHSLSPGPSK

[9] = target: Serine/threonine-protein kinase pim-1 (Homo sapiens) (UniProt P11309); details: at 1 µM
[10] = target: Serine/threonine-protein kinase pim-2 (Homo sapiens) (UniProt Q9P1W9); details: at 0.1 µM;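 also: reported value is the mean percent inhibition of PIM2, measured in the GSK PKIS kinase inhibitor set screen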
Serine/threonine-protein kinase pim-2 (Homo sapiens), sequence (Q9P1W9 whole entry, looked up): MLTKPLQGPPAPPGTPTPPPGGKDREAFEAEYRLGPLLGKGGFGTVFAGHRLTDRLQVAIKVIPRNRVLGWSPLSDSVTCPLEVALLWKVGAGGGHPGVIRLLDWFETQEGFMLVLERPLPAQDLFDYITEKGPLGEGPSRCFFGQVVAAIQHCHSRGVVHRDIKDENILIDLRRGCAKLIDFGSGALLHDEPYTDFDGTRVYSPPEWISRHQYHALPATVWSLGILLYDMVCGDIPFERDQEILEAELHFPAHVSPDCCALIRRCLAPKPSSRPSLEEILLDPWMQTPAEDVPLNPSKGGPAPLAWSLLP

PAS domain-containing serine/threonine-protein kinase (Homo sapiens), sequence (Q96RG2 whole entry, the tested form may be a part, canonical isoform): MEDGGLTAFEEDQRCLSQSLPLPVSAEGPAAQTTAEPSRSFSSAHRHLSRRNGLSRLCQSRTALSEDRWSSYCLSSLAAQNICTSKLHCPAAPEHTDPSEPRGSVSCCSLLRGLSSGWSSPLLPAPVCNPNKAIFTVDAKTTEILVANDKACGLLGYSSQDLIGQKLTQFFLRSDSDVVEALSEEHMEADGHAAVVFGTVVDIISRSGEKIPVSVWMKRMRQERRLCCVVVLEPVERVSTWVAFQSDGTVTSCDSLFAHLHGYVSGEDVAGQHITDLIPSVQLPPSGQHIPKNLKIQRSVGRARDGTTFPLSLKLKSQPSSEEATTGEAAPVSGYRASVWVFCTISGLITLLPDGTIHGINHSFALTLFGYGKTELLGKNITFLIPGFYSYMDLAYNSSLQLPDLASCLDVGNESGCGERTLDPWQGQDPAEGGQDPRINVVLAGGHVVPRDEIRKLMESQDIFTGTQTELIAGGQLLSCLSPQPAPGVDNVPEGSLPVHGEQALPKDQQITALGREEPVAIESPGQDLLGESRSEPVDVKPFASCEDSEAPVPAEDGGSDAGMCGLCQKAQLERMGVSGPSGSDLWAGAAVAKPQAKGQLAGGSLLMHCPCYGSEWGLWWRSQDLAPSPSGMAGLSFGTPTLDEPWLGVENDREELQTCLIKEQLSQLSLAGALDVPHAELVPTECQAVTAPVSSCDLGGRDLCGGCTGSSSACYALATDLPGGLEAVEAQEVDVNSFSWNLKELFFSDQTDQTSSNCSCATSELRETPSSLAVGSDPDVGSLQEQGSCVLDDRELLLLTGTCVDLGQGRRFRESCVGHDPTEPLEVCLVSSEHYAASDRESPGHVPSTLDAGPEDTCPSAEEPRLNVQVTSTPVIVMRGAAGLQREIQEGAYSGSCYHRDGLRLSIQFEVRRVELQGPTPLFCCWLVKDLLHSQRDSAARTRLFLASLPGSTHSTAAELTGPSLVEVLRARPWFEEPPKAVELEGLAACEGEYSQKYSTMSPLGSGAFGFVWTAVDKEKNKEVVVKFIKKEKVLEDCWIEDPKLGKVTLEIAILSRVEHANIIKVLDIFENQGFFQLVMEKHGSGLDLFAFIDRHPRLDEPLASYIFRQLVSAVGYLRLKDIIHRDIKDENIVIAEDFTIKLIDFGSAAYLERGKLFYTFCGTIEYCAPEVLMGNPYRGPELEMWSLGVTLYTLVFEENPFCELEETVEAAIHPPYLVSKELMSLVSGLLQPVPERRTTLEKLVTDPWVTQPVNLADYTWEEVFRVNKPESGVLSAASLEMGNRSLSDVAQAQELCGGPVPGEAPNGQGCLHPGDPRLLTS
Serine/threonine-protein kinase MARK2 (Homo sapiens), sequence (Q7KZI7 whole entry, the tested form may be a part): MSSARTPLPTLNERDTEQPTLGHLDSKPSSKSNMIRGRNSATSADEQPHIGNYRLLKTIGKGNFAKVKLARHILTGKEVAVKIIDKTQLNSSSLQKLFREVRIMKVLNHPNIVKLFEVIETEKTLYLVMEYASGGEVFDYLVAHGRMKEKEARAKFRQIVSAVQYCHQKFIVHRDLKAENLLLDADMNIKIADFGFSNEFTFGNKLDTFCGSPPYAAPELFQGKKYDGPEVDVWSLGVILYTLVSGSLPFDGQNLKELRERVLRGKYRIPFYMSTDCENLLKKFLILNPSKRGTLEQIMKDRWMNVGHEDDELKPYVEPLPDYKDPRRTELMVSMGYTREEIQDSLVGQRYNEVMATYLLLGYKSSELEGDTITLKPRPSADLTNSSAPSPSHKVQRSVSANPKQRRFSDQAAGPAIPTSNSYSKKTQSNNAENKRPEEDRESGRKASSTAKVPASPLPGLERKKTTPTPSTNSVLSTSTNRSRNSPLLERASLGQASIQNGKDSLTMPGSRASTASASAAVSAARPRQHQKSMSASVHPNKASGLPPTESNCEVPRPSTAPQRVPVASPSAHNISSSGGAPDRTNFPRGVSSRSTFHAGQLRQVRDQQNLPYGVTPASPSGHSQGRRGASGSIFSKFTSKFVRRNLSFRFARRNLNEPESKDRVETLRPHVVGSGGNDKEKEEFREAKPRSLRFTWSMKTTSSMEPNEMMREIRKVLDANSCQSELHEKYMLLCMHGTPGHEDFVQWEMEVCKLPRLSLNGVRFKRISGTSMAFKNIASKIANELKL

COc1cccc(-n2nc(C)c3c(N/N=C(\C)c4ccncc4)ncnc32)c1
inhibition [1]: 0.88%
inhibition [2]: 1.38%
inhibition [3]: 0.57%
inhibition [4]: 0.48%
inhibition [5]: 2.64%
inhibition [6]: 0.83%
inhibition [7]: 0.29%
inhibition [8]: -0.49%
inhibition [9]: 0.18%
inhibition [10]: -0.5%

NC(=O)c1sc(-n2cnc3ccccc32)cc1OCc1ccccc1Br
inhibition [1]: 6.32%
inhibition [2]: -0.54%
inhibition [3]: -0.07%
inhibition [4]: 2.76%
inhibition [5]: 6.49%
inhibition [6]: 4.32%
inhibition [7]: 5.93%
inhibition [8]: 0.2%
inhibition [9]: 3.08%
inhibition [10]: -0.36%

[O-][S+]1CCN(Cc2ccc(-c3ccc4ncnc(Nc5ccc(OCc6ccccc6)c(Cl)c5)c4c3)o2)CC1
inhibition [1]: 2.27%
inhibition [2]: 0.68%
inhibition [3]: -0.53%
inhibition [4]: 3.63%
inhibition [5]: 3.41%
inhibition [6]: 2.31%
inhibition [7]: -0.04%
inhibition [8]: 0.56%
inhibition [9]: 1.25%
inhibition [10]: 0.46%

FC(F)(F)c1ccc(-c2nn3ncccc3c2-c2ccnc(Nc3ccc4c(c3)OCCO4)n2)cc1
inhibition [1]: 4.45%
inhibition [2]: 6.37%
inhibition [3]: 10.9%
inhibition [4]: 7.07%
inhibition [5]: 8.64%
inhibition [6]: 0.59%
inhibition [7]: 6.97%
inhibition [8]: 0.47%
inhibition [9]: 1.86%
inhibition [10]: 6.45%

O=S(=O)(CCOCc1ccc(-c2ccc3ncnc(Nc4ccc(OCc5cccc(F)c5)c(Cl)c4)c3c2)o1)c1ccccc1
inhibition [1]: 3.35%
inhibition [2]: -0.23%
inhibition [3]: -0.13%
inhibition [4]: 1.12%
inhibition [5]: 5.02%
inhibition [6]: 1.75%
inhibition [7]: -0.77%
inhibition [8]: 1.1%
inhibition [9]: 2.1%
inhibition [10]: 0.88%

CS(=O)(=O)CCNCc1nc(-c2ccc3ncnc(Nc4ccc(OCc5cccc(C(F)(F)F)c5)cc4)c3c2)cs1
inhibition [1]: 1.07%
inhibition [2]: 0.16%
inhibition [3]: -0.13%
inhibition [4]: 0.25%
inhibition [5]: 3.14%
inhibition [6]: 2.6%
inhibition [7]: 2.29%
inhibition [8]: 0.49%
inhibition [9]: -0.28%
inhibition [10]: -0.54%

C[C@@H](Oc1cc(-n2cnc3ccc(OC[C@@H](O)CO)cc32)sc1C(N)=O)c1ccccc1Cl
inhibition [1]: 4.76%
inhibition [2]: 0.26%
inhibition [3]: 1.99%
inhibition [4]: 0.98%
inhibition [5]: 4.08%
inhibition [6]: -2.13%
inhibition [7]: -1.44%
inhibition [8]: 2.14%
inhibition [9]: 19.1%
inhibition [10]: -0.13%

COc1ccc(-c2nn3ncccc3c2-c2ccnc(Nc3cccc(C(F)(F)F)c3)n2)cc1
inhibition [1]: 1.37%
inhibition [2]: 0.84%
inhibition [3]: 0.1%
inhibition [4]: 3.78%
inhibition [5]: 4.58%
inhibition [6]: 4.42%
inhibition [7]: 4.66%
inhibition [8]: 0.05%
inhibition [9]: 0.66%
inhibition [10]: 0.02%

Oc1cccc(-c2nc(-c3ccccc3)[nH]c2-c2ccncc2)c1
inhibition [1]: 0.43%
inhibition [2]: 0.7%
inhibition [3]: 0.32%
inhibition [4]: 4.05%
inhibition [5]: 3.93%
inhibition [6]: 5.23%
inhibition [7]: 4.95%
inhibition [8]: 0.8%
inhibition [9]: 2.57%
inhibition [10]: -0.34%

NS(=O)(=O)c1cccc(Nc2cc(-c3ccc(F)cc3)n[nH]2)c1
inhibition [1]: 9.04%
inhibition [2]: 0.67%
inhibition [3]: 2.88%
inhibition [4]: 2.8%
inhibition [5]: 14.5%
inhibition [6]: 4.37%
inhibition [7]: 8.84%
inhibition [8]: 1.38%
inhibition [9]: 1.68%
inhibition [10]: 0.15%

c1ccc(Nc2ncc(-c3ccccc3)o2)cc1
inhibition [1]: 2.64%
inhibition [2]: -0.05%
inhibition [3]: -0.71%
inhibition [4]: 2.61%
inhibition [5]: 10.9%
inhibition [6]: 6.62%
inhibition [7]: 6.17%
inhibition [8]: 1.47%
inhibition [9]: 3.45%
inhibition [10]: -1.31%

c1ccc(Cc2nc3ccc(Nc4ncnc5ccccc45)cc3[nH]2)cc1
inhibition [1]: 2.19%
inhibition [2]: 0.03%
inhibition [3]: 0.27%
inhibition [4]: 2.35%
inhibition [5]: 4.75%
inhibition [6]: 3.39%
inhibition [7]: 4.89%
inhibition [8]: 0.17%
inhibition [9]: 0.7%
inhibition [10]: -0.72%

CN1CCN(C(=O)c2ccc(NC(=O)Nc3ccc(N(C)c4ccnc(Nc5ccc(CS(C)(=O)=O)cc5)n4)cc3)cc2)CC1
inhibition [1]: 8.38%
inhibition [2]: -0.3%
inhibition [3]: 0.27%
inhibition [4]: -1.64%
inhibition [5]: 1.5%
inhibition [6]: 2.03%
inhibition [7]: 3.05%
inhibition [8]: 0.58%
inhibition [9]: -0.28%
inhibition [10]: -0.2%

NS(=O)(=O)c1ccc(NC=C2C(=O)Nc3ccc4ncsc4c32)cc1
inhibition [1]: 46.2%
inhibition [2]: 0.44%
inhibition [3]: -0.6%
inhibition [4]: 20.3%
inhibition [5]: 66.4%
inhibition [6]: 8.94%
inhibition [7]: 32.1%
inhibition [8]: 2.48%
inhibition [9]: 9.5%
inhibition [10]: 1.26%

CCn1c(-c2nonc2N)nc2c(C#CC(C)(C)O)nc(OCCNC)cc21
inhibition [1]: 10.6%
inhibition [2]: -1.05%
inhibition [3]: 0.6%
inhibition [4]: 1.42%
inhibition [5]: 4.25%
inhibition [6]: 3.52%
inhibition [7]: 4.33%
inhibition [8]: 1.82%
inhibition [9]: 4.29%
inhibition [10]: -0.54%

Nc1nccc(C#Cc2cncnc2Nc2ccc(OCc3cccc(F)c3)c(Cl)c2)n1
inhibition [1]: 8.86%
inhibition [2]: -0.05%
inhibition [3]: -3.04%
inhibition [4]: 6.86%
inhibition [5]: 27.5%
inhibition [6]: 4.05%
inhibition [7]: 2.05%
inhibition [8]: 1.29%
inhibition [9]: 1.16%
inhibition [10]: 0.62%

NS(=O)(=O)c1ccc(N/N=C2\C(=O)Nc3ccc(Cl)cc32)cc1
inhibition [1]: 6.16%
inhibition [2]: 0.76%
inhibition [3]: 1.52%
inhibition [4]: 0.25%
inhibition [5]: 14.3%
inhibition [6]: 5.9%
inhibition [7]: 8.4%
inhibition [8]: 1.22%
inhibition [9]: 2.42%
inhibition [10]: -0.27%
